Assay outcomes (PubChem BioAssay)
A selection: hits, their analogues and other compounds. The true share with any hit is near 4.2%.
MCF10A rereplic: inducers of DNA re-replication in MCF 10A breast cells; hit rate 2.9% among 350,000; MCF 10A DNA re-replication, Hoechst nuclear intensity, 48 h; Potency, µM (titrated, usually from 46.1 µM), for the others: top-dose activity, positive = re-replication, most hits filed as activators; note: % of control where 0% means no effect; nearly all actives have a fitted effect of over 50% in size
AT treatment: potential ataxia-telangiectasia treatment; F2112 A-T fibroblasts, KAP-1 phosphorylation AlphaLISA; neocarzinostatin DNA damage 30 min before lysis; Potency, µM (series often up to 57.5 µM), inactives show at the highest dose activation, actives largely listed as activators; hit rate 0.19% among 320,000; AID 485349; note: % of control where 0% means no effect; nearly all actives have a fitted effect of over 45% in size
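hTERT-immortalized A-T patient fibroblasts (F2112), 500 cells/well in OPTI-MEM, 1% FBS, got compounds for 60 min, then NCS for 30 min at 37C. Lysates were then assayed for phospho-KAP-1 by AlphaLISA (anti-pKAP1 donor, anti-KAP1 acceptor beads), 6 hr at 25C.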
Mito fusion yeast: blocks mitochondrial division or promotes mitochondrial fusion; S. cerevisiae fusion-defective mutant growth rescue, CellTiterGlo 48 h; Potency, µM (doses to about 46.1 µM), for the others: top-dose growth rescue (activation), most hits filed as activators; hit rate 0.23% among 320,000; AID 485298; note: % of control where 0% means no effect; nearly all actives have a fitted effect of over 45% in size
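S. cerevisiae fusion-defective temperature-sensitive mutants (e.g. fzo1-1, mgm1-5) grown 48 h at 37C in YPEG (ethanol/glycerol non-fermentable) medium with 23 nl compound per well; growth rescue read as CellTiterGlo luminescence.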
Integrin act MD: integrin-mediated muscular dystrophy alleviation activation; alpha7betagal myoblasts, beta-gal FDG fluorescence, 48 h; Potency, µM (highest dose often 38.3 µM), for inactives: at the top dose activation, hits mostly activators; hit rate 0.064% among 350,000;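 note: 100% = response of the positive control SU9516; nearly all actives have a fitted effect of over 60% in size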
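alpha7betagal+/- myoblasts (passage 13, 250/well) treated 48 h at 37C with compounds at 1:260 dilution of DMSO stock. Lysed, then beta-galactosidase activity read as FDG fluorescence (ex 480/em 540) after 30 min, with pre-read for autofluorescence.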
SW480 rereplic: inducers of DNA re-replication in SW480 colon cancer cells; SW480 DNA re-replication, Hoechst DNA content imaging, 48 h; Potency, µM (series often up to 46.1 µM), for inactives: top-dose re-replication activation, most hits filed as activators; hit rate 1.8% among 340,000; AID 624297; note: % of control where 0% means no effect; nearly all actives have a fitted effect of over 55% in size
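Cells (250 per well) received 23 nL compound or DMSO by pin tool and were kept 48 hr at 37 C, 5% CO2. Nuclei were then stained with Hoechst for 40 min and scanned for DNA content.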
Numbers without * were called inactive; ? = inconclusive; nt = no result shown; [ ] = another dose, or the depositor's remark. Calls come from the whole dose curve; as a rule, active = well fitted activation curve with a large enough effect; inconclusive = small, poorly fitted or top-dose-only effect; inactive = no such curve, though single readings can be large or run the other way. Potency is the fitted concentration of half-maximal effect.

SMILES | MCF10A rereplic | AT treatment | Mito fusion yeast | Integrin act MD | SW480 rereplic
O=C1C=C(c2c(O)ccc3ccccc23)c2ccccc2C1=O | 17% | nt | nt | -55% | 18µM*
COc1ccc(-c2cn[nH]c2-c2ccc(O)cc2O)cc1OC | 1% | -9% | -10% | 0% | 3%
Cc1ccc(C(=O)CCS(=O)(=O)c2ccc(Cl)cc2)cc1 | 3.3µM* | 4% | -3% | -60% | 9.2µM*
Brc1cc(Br)c2ncnc(N3CCCCC3)c2c1 | 5.8µM* | 6% | 13% | -34% | ?
Clc1ccccc1CNCc1ccc2c(c1)OCO2 | nt | nt | nt | -3% | nt
Cc1cccc(N(Cc2ccccc2)C(=O)c2ccc(CS(C)(=O)=O)cc2)c1 | 0% | 2% | 3% | -10% | -15%
COCCCN1C(=O)c2[nH]nc(-c3ccccc3O)c2C1c1cccc(Cl)c1 (stereo not given) | 15µM* | 29% | 4% | -13% | 16µM*
O=C1NC(=S)S/C1=C\c1cccc([N+](=O)[O-])c1 | 18µM* | nt | nt | 19% | ?
COc1ccc(CCn2c(N)c(C(=O)NCc3ccco3)c3nc4ccccc4nc32)cc1 | ? | ? | 14% | -21% | ?
C/C(CC(=O)Nc1cc(Cl)ccc1Cl)=N\NC(=O)c1ccccc1Br | 3% | 1% | 9% | -23% | -58%
COc1ccc(-c2cnc(SCC(=O)Nc3ccc4c(c3)OCO4)n2Cc2ccco2)cc1 | ? | nt | 11% | -35% | -2%
Cc1cccc(OCC(=O)N2CCN(c3nnc(-c4ccccc4)c4ccccc34)CC2)c1 | 3% | 6% | ? | -17% | -3%
CCc1ccc(C(=O)C(C)CN2CCCCC2)cc1 (stereo not given) | 9% | nt | nt | nt | ?
COC(=O)C1=C(O)/C(=C\c2ccc(OCC(=O)Nc3ccc(OC)cc3)cc2)N=C1C | ? | 3% | -1% | 26% | 15µM*
C#CCOCCOCCOCCNc1nc(N2CCN(C(=O)CCCCCCCCCCNC(=O)[C@H](CCCCN)n3cc(C[C@@H](C)CC)nn3)CC2)nc(N2CCN(C(=O)CCCCCCCCCCNC(=O)[C@H](CCCN=C(N)N)n3cc(C[C@@H](C)CC)nn3)CC2)n1 | 16µM* | 11% | -2% | -45% | 2%[9.22 µM]
COCCn1c(SCC(=O)c2c(N)n(C)c(=O)n(C)c2=O)nc2ccccc21 | 4% | 2% | 7% | 13% | -1%
CCOC(=O)C1(CCC(C)C)CC(CSc2nc3ccccc3[nH]2)OC1=O (stereo not given) | 6.5µM* | -2% | 2% | -5% | 14%
COc1ccc(CCc2ccc3ccccc3n2)cc1 | 18µM* | nt | nt | -6% | -2%
O=C1/C(=C/c2ccccn2)SC(=S)N1Nc1ncc(C(F)(F)F)cc1Cl | ? | nt | nt | 6% | 3%
C=C(C)Cn1cnc2c(oc3nc4c(cc32)CCCC4)c1=O | -1% | -1% | -11% | -24% | 2%
NC(=O)c1ccc2nc(NC(=O)c3ccc(N)cc3)sc2c1 | 7% | 35µM* | -1% | -8% | 22%
CCOC(=O)/C=c1\s/c(=C\c2ccc(C#N)cc2)c(=O)n1CC(=O)NCc1ccco1 | ? | 11% | 1% | -12% | 6%
CCCCCCOC(=O)c1cccnc1 | -7% | nt | nt | nt | -11%
Nc1c(Cl)cc(C2=NCCn3c2c2ccc(C(F)(F)F)cc2[n+]3[O-])cc1Cl | 5% | -15% | 19% | 0% | -13%
N#C/C(=C(/O)c1ccc(C(=O)c2ccccc2)cc1)c1nc2ccccc2[nH]1 | 22% | 5% | 2% | 6% | 23µM*
SMILES | MCF10A rereplic | AT treatment | Mito fusion yeast | Integrin act MD | SW480 rereplic
Cc1ccc(C(=O)N/N=C(/CC(=O)c2cccs2)C(F)(F)F)cc1 | 18µM* | 7% | ? | -11% | -3%
Cc1ccc(SCc2c(-c3ccccc3)nn(C)c2Cl)cc1 | 8.2µM* | nt | 4% | 6% | -1%
CC1(C)Cc2c(C#N)c(NCCO)nc(-c3ccco3)c2CO1 | 23µM* | ? | 0% | -2% | 18µM*
COc1cc(OC)cc(C(=O)NCCNc2nc3cc(C)cc(C)c3cc2C#N)c1 | 16µM* | 11% | 1% | -14% | ?
CCCOc1ccc(CCc2n[nH]c(=S)n2-c2ccccc2)cc1 | 1% | 5% | 1% | 2% | -8%
COc1ccc(OC)c2sc(NC(=O)CCS(=O)(=O)c3ccccc3)nc12 | 21µM* | nt | nt | -29% | 4%
O=C(Cn1cnc2sc(-c3ccccc3)cc2c1=O)NCCc1ccccc1 | ? | nt | 1% | -25% | ?
CCCCn1c(N)c(N(CCC(C)C)C(=O)C2=NN(c3ccccc3)C(=O)CC2)c(=O)[nH]c1=O | 6% | -4% | 0% | 4% | -23%
O=C(CSc1ccccn1)Nc1cccc(S(=O)(=O)N2CCCC2)c1 | -3% | 5% | 5% | 29% | -7%
COc1ccc(CNCCc2ccc(Cl)cc2)cc1OCc1ccccc1 | 21% | -1% | -7% | -55% | ?
O=C(CN1CCN(S(=O)(=O)c2ccc(Br)cc2)CC1)N/N=C/c1ccc(Cl)c([N+](=O)[O-])c1 | 16µM* | -5% | 12% | -33% | 1%
COc1ccc2c(c1)C(O)C(CO)C(C(=O)O)C2 (stereo not given) | -1% | nt | nt | -11% | -1%
O=S(=O)(Nc1ccc(O)c(Sc2nc3ccccc3s2)c1)c1ccc(Cl)cc1 | 21µM* | 4% | -20% | 31% | -136%
CC1(C)Cc2c(c(-c3ccco3)nc3sc4c(NCCN5CCOCC5)ncnc4c23)CO1 | ? | -2% | -6% | -63% | -31%
O=C(Cn1cnc([N+](=O)[O-])n1)N/N=C/c1ccc(O)cc1O | -1% | 8% | 1% | 6% | 12µM*
OC(C#Cc1ccccn1)c1cccs1 (stereo not given) | ? | 14µM* | -12% | -65% | ?
CCOC(=O)c1cnc2ccc(OCC)cc2c1NCc1cccnc1 | 23µM* | 2% | -25% | -7% | 0%
CCn1c(SCC(=O)Nc2nnc(C)s2)nnc1-c1ccco1 | 2% | 0% | -3% | -21% | -6%
CSc1ccc(Cl)c(C(=O)Nc2ccc(C)cn2)c1 | ? | 3% | 1% | -5% | 26µM*
Cc1ccc(O)c(-c2cc(-c3cccc(F)c3)n[nH]2)c1 | 26µM* | 2% | 9% | -14% | ?
Cc1occc(=O)c1OC(=O)Nc1ccc(Cl)c(Cl)c1 | 18µM* | ? | -15% | -51% | -10%
COc1ccc(NC(=O)COc2cccc(-n3cnnn3)c2)cc1Cl | -5% | -6% | -1% | 17% | 6.5µM*
Nc1nc2ccc(Oc3ccccc3)cc2s1 | 14% | 1% | 20% | 3% | -49%
COCCn1c(=N)c(C(=O)NCc2ccco2)cc2c(=O)n3ccccc3nc21 | 10µM* | -4% | 1% | -13% | ?
CCc1c(C)sc2nc3c(C(=O)N4CCOCC4)cc(C(=O)c4ccccc4O)cn3c(=O)c12 | -1% | -6% | 14% | -3% | 1%
